Reference: PubChem BioAssay
Where “and” joins values, the source holds several entries; their conditions need not be identical. Equal values may be shown once. Calls of active or inactive are those of the source.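 The calls were made as follows, unless noted: active = mean z-score across replicates of 1.96 or higher in either the MELAS or the Rieske mutant cell line; inactive = the rest.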

How the values were obtained:
[1] = suppressors of polyQ aggregation in yeast, 75Q-TubU reporter (AID 1593); settings: Yeast 75Q polyglutamine aggregation reporter
[2] = inhibitors of mitochondrial cytochrome c release, biochemical, purified mitochondria (AID 1603); settings: stronger effect = lower value;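 also: mouse liver mitochondria challenged with calcium chloride; signal normalized to the plate average as 100%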
[3] = inhibitors of polyQ protein aggregation (AID 1604); settings: polyglutamine-induced protein aggregation inhibition assay; stronger effect = higher value; tested at 2.5 µM
[4] = stimulators of nuclear beta-catenin in C2C12, primary screen, imaging, WNT3A-conditioned medium, mouse C2C12, NPC library (AID 1117326; in the data active = nuclear beta-catenin stimulation mostly above about 4.2%, no sharp cut-off; inactive = mostly below about 10%); settings: stronger effect = higher value
[5] = stimulators of insulin release from INS-1E, primary screen, cell-based, 5 mM glucose, NPC library (AID 1117329;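 active = compound raises insulin release from rat beta cells at 5 mM glucose, no numeric limit stated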); settings: rat INS-1E insulin secretion, at 10 µM, stronger effect = higher value
[6] = growth inhibition of GSK3B-pretreated HCT116 cells – cell-based, CellTiter-Glo, 0.2 to 20 µM (AID 1117336;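 active = compounds lowering colon cancer cell viability after pretreatment blocking the GSK3B kinase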); settings: HCT116 viability after GSK3B inhibitor, at 20 µM, stronger effect = higher value
[7] = inhibition of endothelial tube formation, primary screen, imaging, VEGF stimulated, CD31 staining, tube area, NPC library (AID 1117340;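 active = compound that reduces growth-factor-driven endothelial tube area in a mixed cell culture, no cutoff stated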); settings: VEGF-stimulated ADSC/ECFC co-culture, at 10 µM, stronger effect = higher value
[8] = glucagon-like peptide 1 release enhancers, primary assay, NCI-H716 cell line, NPC library (AID 1117341;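 active = compound raises GLP1 secretion from the human gut endocrine cells, with no numeric limit stated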); settings: NCI-H716 cells, at 10 µM, stronger effect = higher value
[9] = HCT116 colon cancer cell growth inhibition, primary screen, CellTiter-Glo luminescence, NPC library (AID 1117342;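 active = compounds that lower survival of HCT116 colon cancer cells in the luminescence readout, no numeric limit stated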); settings: at 20 µM (top of the series)
[10] = CellTiter-Glo luminescent readout of SW480 viability loss, NPC library primary (AID 1117343;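 active = compounds that lower viability of the colon cancer cells in the luminescence readout, with no numeric limit stated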); settings: CellTiter-Glo luminescence; at 20 µM (top of the series)
[11] = decreased DLD-1 cellular survival, CellTiter-Glo luminescent readout, NPC compound collection, primary HTS (AID 1117346;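 active = compounds that lower survival of DLD-1 colon cancer cells in the luminescence readout, no cutoff given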); settings: DLD-1 viability, CellTiter-Glo luminescence; at 20 µM (top of the series)
[12] = target: 6-phosphogluconate dehydrogenase, decarboxylating (Homo sapiens) (UniProt P52209); experiment: 6PGD enzyme inhibitors, primary screen, biochemical, human, recombinant enzyme, NADPH absorbance (AID 1159550;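 active = at least 20% inhibition of 6-phosphogluconate dehydrogenase activity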); settings: recombinant 6PGD, NADPH absorbance 341 nm; at 10 µM; stronger effect = higher value
Sequence of 6-phosphogluconate dehydrogenase, decarboxylating (Homo sapiens) (P52209 whole entry, looked up): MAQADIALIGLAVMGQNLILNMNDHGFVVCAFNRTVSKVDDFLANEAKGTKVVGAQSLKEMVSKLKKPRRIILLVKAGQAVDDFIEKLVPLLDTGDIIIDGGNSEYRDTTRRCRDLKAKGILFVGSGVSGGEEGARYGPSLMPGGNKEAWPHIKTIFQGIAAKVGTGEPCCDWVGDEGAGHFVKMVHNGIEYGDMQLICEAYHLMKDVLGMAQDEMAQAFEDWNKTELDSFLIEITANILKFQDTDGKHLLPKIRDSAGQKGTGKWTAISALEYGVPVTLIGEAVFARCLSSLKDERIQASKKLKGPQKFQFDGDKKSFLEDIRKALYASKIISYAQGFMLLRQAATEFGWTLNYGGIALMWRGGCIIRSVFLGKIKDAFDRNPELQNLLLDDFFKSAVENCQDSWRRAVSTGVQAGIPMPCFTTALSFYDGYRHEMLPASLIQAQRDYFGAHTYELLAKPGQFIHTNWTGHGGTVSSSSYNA

[13] = differential killing of epithelial or mesenchymal cells, primary screen, imaging, PC-3E GFP, TEM4-18 mCherry, co-culture (AID 1345086;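 active = compounds killing one labelled cell type while sparing the other, by normalised counts and ratio limits, not self-fluorescent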;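 as to all read-outs here: cells exposed to compound for 72 h before imaging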;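 as to red/green cell ratio (normalised): normalised mesenchymal count divided by normalised epithelial count so high means epithelial killing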); settings: imaging cell counts, at 1 µM; for red/green cell ratio (normalised): actives lie on both sides
[14] = tested on: Aerobactin synthetase IucA (Klebsiella pneumoniae hvKP1); experiment: Biochemical IucA enzyme inhibition primary screen of the Spectrum library (AID 1346200; call rule not given here;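 also: 100% = wells without compound and 0% = wells lacking enzyme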); settings: malachite green pyrophosphate, A620, at 8 µM, stronger effect = lower value
[15] = survival rescue of mitochondrial mutant cells in low glucose, primary screen, MELAS cybrids, Rieske KO mouse fibroblasts, CellTiter-Glo (AID 1508586);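 also: z relative to plate mean and SD of compound and empty wells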
[16] = target: NAD(+) hydrolase SARM1 (Homo sapiens) (UniProt Q6SZW1); experiment: SARM1 TIR NADase inhibitors, cell lysate, NAD-Glo luminescence (AID 1508614;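 active = compound whose remaining NAD level is above about 45 nM, limit read from the data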;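 also: higher remaining NAD means stronger inhibition of SARM1 NADase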); settings: SAM-TIR HEK293T lysate NADase, at 1 µM, stronger effect = higher value
Sequence of NAD(+) hydrolase SARM1 (Homo sapiens) (Q6SZW1 whole entry, looked up, the tested form may be a part): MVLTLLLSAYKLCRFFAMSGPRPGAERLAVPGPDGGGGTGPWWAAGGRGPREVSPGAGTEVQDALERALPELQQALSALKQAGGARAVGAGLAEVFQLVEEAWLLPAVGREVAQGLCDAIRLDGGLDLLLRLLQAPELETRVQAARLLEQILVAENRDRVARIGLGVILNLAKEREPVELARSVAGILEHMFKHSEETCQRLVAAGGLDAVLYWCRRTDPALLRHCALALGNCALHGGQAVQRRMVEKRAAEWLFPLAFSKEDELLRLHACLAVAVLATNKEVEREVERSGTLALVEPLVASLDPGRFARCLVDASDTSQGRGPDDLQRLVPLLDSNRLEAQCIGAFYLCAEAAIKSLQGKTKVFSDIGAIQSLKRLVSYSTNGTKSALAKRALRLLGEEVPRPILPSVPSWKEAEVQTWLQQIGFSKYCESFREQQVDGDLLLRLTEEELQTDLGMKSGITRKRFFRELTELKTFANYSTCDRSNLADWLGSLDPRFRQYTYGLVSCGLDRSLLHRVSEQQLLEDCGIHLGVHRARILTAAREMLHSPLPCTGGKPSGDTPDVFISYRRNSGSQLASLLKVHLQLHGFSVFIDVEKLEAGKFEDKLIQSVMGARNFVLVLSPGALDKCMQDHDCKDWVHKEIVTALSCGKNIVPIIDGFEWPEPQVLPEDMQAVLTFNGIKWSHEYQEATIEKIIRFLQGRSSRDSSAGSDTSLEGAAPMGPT

[17] = target: Mitogen-activated protein kinase 7 (Homo sapiens) (UniProt Q13164); experiment: ERK5 transactivation activators in reporter cells, primary screen, cell-based, HTS (AID 1508626;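 active = luciferase signal above three times the same-plate solvent-only control wells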;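 also: luciferase driven by Gal4-ERK5 fusion binding five Gal4 sites before minimal TATA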); settings: HeLa Gal4-ERK5 transactivation, 18 h, at 5 µM, stronger effect = higher value
Sequence of Mitogen-activated protein kinase 7 (Homo sapiens) (Q13164 whole entry, looked up, the tested form may be a part): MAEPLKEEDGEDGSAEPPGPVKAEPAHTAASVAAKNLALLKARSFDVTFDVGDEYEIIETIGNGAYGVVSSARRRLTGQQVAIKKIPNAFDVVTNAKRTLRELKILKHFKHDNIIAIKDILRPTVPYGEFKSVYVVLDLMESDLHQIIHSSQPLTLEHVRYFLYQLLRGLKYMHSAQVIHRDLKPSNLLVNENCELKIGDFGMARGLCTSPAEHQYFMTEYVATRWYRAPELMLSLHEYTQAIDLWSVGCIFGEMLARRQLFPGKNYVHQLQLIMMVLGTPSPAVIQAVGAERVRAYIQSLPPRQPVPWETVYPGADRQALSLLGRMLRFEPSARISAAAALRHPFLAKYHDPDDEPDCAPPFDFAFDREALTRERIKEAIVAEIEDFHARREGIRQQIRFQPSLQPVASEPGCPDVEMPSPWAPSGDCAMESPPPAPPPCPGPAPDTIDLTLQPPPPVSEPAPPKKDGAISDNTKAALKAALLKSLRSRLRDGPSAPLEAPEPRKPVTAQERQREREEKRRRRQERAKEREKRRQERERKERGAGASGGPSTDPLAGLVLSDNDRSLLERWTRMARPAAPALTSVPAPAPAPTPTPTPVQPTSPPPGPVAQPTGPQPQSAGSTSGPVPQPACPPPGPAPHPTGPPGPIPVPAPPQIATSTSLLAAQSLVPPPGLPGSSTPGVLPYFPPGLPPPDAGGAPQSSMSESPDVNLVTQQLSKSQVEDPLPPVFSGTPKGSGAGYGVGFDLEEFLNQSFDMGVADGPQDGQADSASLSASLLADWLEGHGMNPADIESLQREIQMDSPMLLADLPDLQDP

[18] = viability rescue of complex I mutant cybrids, primary screen, cell-based, galactose medium, ATP luminescence (AID 1645843;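 active = z-score of at least 1.8 in each of two replicates, scored against plate mean and spread of sample wells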;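 also: positive z means more ATP and so rescue of galactose-driven cybrid death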); settings: complex I mutant cybrid cells, 72 h, stronger effect = higher value
[19] = liver-stage malaria parasite growth inhibition, primary screen, cell-based, HepG2, luciferase luminescence, HepG2 viability (AID 624349; in the data active = parasite load remaining mostly below about 12%, no sharp cut-off; inactive = mostly above about 10%;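 also: 100% = mean of DMSO negative control wells on the same plate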); settings: P. berghei liver stage in HepG2, luciferase luminescence, concentration not given here; parasite load remaining: stronger effect = lower value; viability: measured here: HepG2 viability without parasites
[20] = sensitizers of A549 cells to miR-34 induction, primary screen, imaging, A549 dox-inducible miR-34, nuclei and caspase counts (AID 1347080;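 active = compounds whose cell count with miR-34 switched on is under 0.7 times the count with it off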); settings: A549 miR-34 inducible, Hoechst nuclei count, 48 h
[21] = measured here: epithelial PC-3E GFP cell survival
[22] = measured here: mesenchymal TEM4-18 mCherry cell survival
[23] = MELAS cybrid survival, CellTiter-Glo 48 h, stronger effect = higher value
[24] = Rieske KO mouse fibroblast survival, CellTiter-Glo 72 h

SMILES: CC(C)N(CCC(C(N)=O)(c1ccccc1)c1ccccn1)C(C)C (configuration not stated)
- score [1]: 1.39
- cytochrome c release ratio [2]: 1.18
- inhibition of aggregation [3]: 70.4%
- nuclear beta-catenin stimulation ([4]; at 10 µM): 0.5% (inactive)
- nuclear beta-catenin stimulation ([4]; stimulation, at 2 µM): 1.2%
- insulin secretion stimulation [5]: 0.8% (inactive)
- viability decrease [6]: -17.4% (inactive)
- tube area decrease [7]: 15.3% (inactive)
- GLP1 secretion stimulation [8]: -2.8% (inactive)
- inhibition of viability [9]: -3.87% (inactive)
- viability decrease (inhibition) [10]: 18.8% (inactive)
- viability decrease (inhibition) [11]: -13.7% (inactive)
- inhibition [12]: 5.28% (inactive)
- red/green cell ratio (normalised) [13]: 1.1 (inactive)
- normalised cell number [13, 21]: 1.22
- normalised cell number [13, 22]: 1.34
- activity remaining [14]: 102% (inactive)
- z-score [15, 23]: -0.238 (inactive) and 0.483 (inactive)
- z-score [15, 24]: -0.211 and 0.374
- remaining NAD [16]: 10 nM (inactive)
- luciferase signal [17]: 32 AU (inactive)
- z-score [18]: 0.14 (inactive) and 0.36 (inactive) and 1.19 (inactive)

SMILES: Clc1ccc(COC(Cn2ccnc2)c2ccc(Cl)cc2Cl)cc1 (configuration not stated)
- score [1]: 0.26
- cytochrome c release ratio [2]: 0.38
- inhibition of aggregation [3]: 43.9%
- nuclear beta-catenin stimulation ([4]; at 10 µM): 3.6% (inactive)
- nuclear beta-catenin stimulation ([4]; stimulation, at 2 µM): 4.8%
- insulin secretion stimulation [5]: 2.8% (inactive)
- viability decrease [6]: 101% (active)
- tube area decrease [7]: 108% (active)
- GLP1 secretion stimulation [8]: 23.9% (active)
- inhibition of viability [9]: 102% (active)
- viability decrease (inhibition) [10]: 123% (active)
- viability decrease (inhibition) [11]: 103% (active)
- inhibition [12]: -10.8% (inactive)
- red/green cell ratio (normalised) [13]: 1.13 (inactive)
- normalised cell number [13, 21]: 0.92
- normalised cell number [13, 22]: 1.04
- activity remaining [14]: 123% (inactive)
- z-score [15, 23]: -0.276 (inactive) and 1.78 (inactive)
- z-score [15, 24]: 0.45 and 0.962
- remaining NAD [16]: 10 nM (inactive)
- luciferase signal [17]: 60 AU (inactive)
- z-score [18]: -1.53 (inactive)

SMILES: CCC1(C2=NCCN2)Cc2ccccc2O1 (configuration not stated)
- parasite load remaining [19]: 40% (inactive)
- viability [19]: 95.5%
- nuclear beta-catenin stimulation ([4]; at 10 µM): 1.3% (inactive)
- nuclear beta-catenin stimulation ([4]; stimulation, at 2 µM): -0.1%
- insulin secretion stimulation [5]: 3% (inactive)
- viability decrease [6]: -18.3% (inactive)
- tube area decrease [7]: 6.6% (inactive)
- GLP1 secretion stimulation [8]: 2.2% (inactive)
- inhibition of viability [9]: 3.97% (inactive)
- viability decrease (inhibition) [10]: 3% (inactive)
- viability decrease (inhibition) [11]: 0.7% (inactive)
- inhibition [12]: 2.64% (inactive)
- red/green cell ratio (normalised) ([13]; counts scaled to control wells, 1 = unselective): 0.88 (inactive)
- normalised cell number [13, 21]: 1.21
- normalised cell number [13, 22]: 1.07
- activity remaining [14]: 92.2% (inactive)
- fold change ([20]; stronger effect = lower value): 0.923 (inactive) and 0.953 (inactive) and 0.905 (inactive)
- fold change ([20]; measured here: relative caspase fold change +Dox/-Dox): 1.9 and 0.731 and 1.02
- cell count ([20]; measured here: total cells with miR-34 induction, stronger effect = lower value): 9860 and 8980 and 10100
- cell count ([20]; measured here: total cells without miR-34 induction): 10700 and 9420 and 11200
- z-score [15, 23]: -0.478 (inactive)
- z-score [15, 24]: -0.349
- remaining NAD [16]: 10 nM (inactive)
- luciferase signal [17]: 140 AU (inactive)
- z-score [18]: 0.21 (inactive) and 0.18 (inactive) and 0.695 (inactive)

SMILES: CC(NC(C)(C)C)C(=O)c1cccc(Cl)c1 (configuration not stated)
- nuclear beta-catenin stimulation ([4]; at 10 µM): -0.1% (inactive)
- nuclear beta-catenin stimulation ([4]; stimulation, at 2 µM): 7.1%
- insulin secretion stimulation [5]: 0.3% (inactive)
- viability decrease [6]: -43.9% (inactive)
- tube area decrease [7]: 9.3% (inactive)
- GLP1 secretion stimulation [8]: 0.3% (inactive)
- inhibition of viability [9]: 9.97% (inactive)
- viability decrease (inhibition) [10]: 30.2% (inactive)
- viability decrease (inhibition) [11]: -10.5% (inactive)
- inhibition [12]: -4.52% (inactive)
- red/green cell ratio (normalised) [13]: 1.12 (inactive)
- normalised cell number [13, 21]: 1.04
- normalised cell number [13, 22]: 1.16
- activity remaining [14]: 97% (inactive)
- z-score [15, 23]: -0.0615 (inactive) and 0.02 (inactive) and 0.556 (inactive)
- z-score [15, 24]: -0.319 and -0.308 and 0.695
- remaining NAD [16]: 10 nM (inactive)
- luciferase signal [17]: 52 AU (inactive)
